Screening data from PubChem.
Vif imaging: blocks HIV Vif function | inhibition, % at 7.49 µM | 340,000 tested, 0.35% active | AID 602346 | HEK293T cells, Vif self-association by quenched fluorescence, imaging, 24 h; in the data active = inhibition above about 50%, passing the limit was not always enough
CaV13 ICDI inh: Disruptors of the CACNA1D IQ motif to Ca2+-dependent inactivation inhibitor domain association, primary screening, Förster resonance energy transfer in intact living …. inhibition, % at 12.3 µM. AID 743397. 340,000 tested, 0.098% active. HEK cells, CFP/YFP FRET ICDI-IQ, plate reader, 10 min; percent FRET-ratio fall versus neutral wells;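 active = mean replicate inhibition of at least 30% and at least 1% of replicates passing that level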;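 also: 0% = median of the neutral control wells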
DSG3 Ab inh: human desmoglein-3 autoantibody binding inhibition | 310,000 tested, 0.48% active | binding (percent of control), % at 10 µM | P32926 | AID 588358 | DSG3-coupled beads, scFv-anti-DSG3-GFP binding, flow cytometry; hits give low values;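 active = binding more than 3 SD below its plate's average and above zero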;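 also: hits lower antibody fragment binding to DSG3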
Target sequence (P32926 whole entry, looked up, the tested form may be a part): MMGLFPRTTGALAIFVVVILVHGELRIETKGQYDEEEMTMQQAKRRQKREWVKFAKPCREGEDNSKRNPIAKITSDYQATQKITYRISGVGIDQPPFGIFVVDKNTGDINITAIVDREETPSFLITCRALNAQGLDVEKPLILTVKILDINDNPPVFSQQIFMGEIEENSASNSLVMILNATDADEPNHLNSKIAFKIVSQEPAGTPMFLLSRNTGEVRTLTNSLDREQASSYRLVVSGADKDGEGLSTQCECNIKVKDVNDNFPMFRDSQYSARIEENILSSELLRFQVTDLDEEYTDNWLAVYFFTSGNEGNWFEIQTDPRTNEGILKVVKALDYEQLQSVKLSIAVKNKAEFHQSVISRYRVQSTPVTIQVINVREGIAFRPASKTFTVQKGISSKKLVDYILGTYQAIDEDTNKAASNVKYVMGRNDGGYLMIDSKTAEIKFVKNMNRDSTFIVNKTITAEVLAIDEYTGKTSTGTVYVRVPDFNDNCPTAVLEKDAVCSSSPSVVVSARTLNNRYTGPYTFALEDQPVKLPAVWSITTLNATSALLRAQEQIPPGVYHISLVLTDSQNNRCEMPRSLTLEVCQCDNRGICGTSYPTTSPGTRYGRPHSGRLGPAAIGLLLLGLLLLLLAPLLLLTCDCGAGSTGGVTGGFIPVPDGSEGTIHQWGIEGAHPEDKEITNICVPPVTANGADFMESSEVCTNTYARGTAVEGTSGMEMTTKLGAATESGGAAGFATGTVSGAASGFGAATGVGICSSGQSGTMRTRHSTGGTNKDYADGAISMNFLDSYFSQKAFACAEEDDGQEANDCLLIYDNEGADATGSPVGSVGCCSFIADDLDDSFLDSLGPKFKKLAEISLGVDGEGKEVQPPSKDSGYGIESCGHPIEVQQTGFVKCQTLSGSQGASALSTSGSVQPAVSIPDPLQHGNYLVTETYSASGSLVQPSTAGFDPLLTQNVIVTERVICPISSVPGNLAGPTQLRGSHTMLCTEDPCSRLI
NSD2 inh: NSD2 (human) methyltransferase inhibition | O96028 | NSD2 peptide methylation, AlphaScreen, 120 min | inhibition, % at 12.5 µM | 310,000 tested, 0.54% active
N-glyco inh: N-linked glycosylation inhibition. D54 ERlucT glycosylation luciferase reporter, 24 h; percent of 100 nM tunicamycin response. reporter increase, % at 12.5 µM. 360,000 tested, 0.23% active;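 active = mean luciferase reporter signal, scaled so untreated is 0 and the glycosylation-blocking control 100, at or above a set limit in every replicate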;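 also: luciferase carries N-glycosylation sites so blocking glycosylation raises the light; 0% = median of neutral control wells and 100% = median of 100 nM tunicamycin wells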
ATG4B inh: ATG4B (human) cysteine protease inhibition; Q9Y4P1; ATG4B cleavage of LC3-PLA2, NBD-HPC fluorescence, 1 h; inhibition, % at 8.33 µM; 340,000 tested, 0.51% active; AID 504462; in the data active = inhibition above about 40%
ATG4B confirm: confirmation of human ATG4B inhibitors | shares compounds with ATG4B inh | ATG4B protease fluorescent substrate cleavage assay | inhibition, % at 8.33 µM | 320 tested, 92% active; in the data active = inhibition above about 39%
PLA2 counter: inhibits human PLA2, flagging false ATG4B inhibitors. shares compounds with ATG4B inh. purified PLA2, NBD-C6-HPC fluorescence, 45 min. inhibition, % at 8.33 µM. 1,600 tested, 66% active
* = called active by the depositor; . = no result shown. Sampled rows, rich in hits. Any-hit rate of the full collection: about 1.9%. Rule as the data show it, unless noted: active = inhibition above about 50%; inactive = the rest.

SMILES	Vif imaging	CaV13 ICDI inh	DSG3 Ab inh	NSD2 inh	N-glyco inh	ATG4B inh	others
CCN(CC)c1ccc(CN2CC=C(c3ccc(F)cc3)CC2)cc1	4.7	.	100.8	54.1*	1.1	-1.7
COC(=O)C1=C(c2cc3ccccc3o2)C[C@@H]2CC[C@H]1N2C(=O)N1CCOCC1	3.8	-4.5	103.2	.	36.3*	-6.5
C/C(=N\N1CCCCCC1)c1c(O)n(-c2ccc(C)cc2)c(=O)[nH]c1=O	68.0*	8.9	78.3	-2.7	2.5	-4.1
COC(=O)C1=C(c2cccc(OC)c2OC)C[C@@H]2CC[C@H]1N2C(=O)NC1CC1	0.3	-9.0	101.3	.	1.8	-8.0
COC1/C=C/C=C(\C)Cc2cc(O)c(Cl)c(c2)N(C)C(=O)CC(OC(=O)C(C)C)C2(C)OC2C(C)C2CC1(O)NC(=O)O2 (configuration not stated)	64.1*	-8.8	86.7	-5.3	-13.7	-1.5
CN1CCC(N(C)c2ncnc3ccc(Br)cc23)CC1	-6.7	-7.0	107.9	.	-4.6	-3.3
COC(=O)C(O)(c1ccc(NC(=O)c2cccs2)c(C)c1)C(F)(F)F (configuration not stated)	-3.5	4.6	.	-2.3	0.8	-8.6
Cc1ccc(N2C(=O)NC(=O)/C(=C\c3ccoc3)C2=O)cc1	26.8	-6.3	98.2	25.6	4.4	1.0
O=C1CC=C2C3CC4N(CCC45c4ccccc4N1C25)CC3=CCO (configuration not stated)	-8.6	-8.9	97.2	-1.6	0.0	-4.8
NC(=O)c1ccc(N=Cc2c(O)n(Cc3ccco3)c(=O)[nH]c2=O)cc1	6.0	-4.9	79.5*	0.1	2.6	4.9
O=c1c2ccccc2nc(/C=C/c2ccccc2O)n1-c1ccccc1O	-0.6	-2.9	108.4	3.3	-0.7	.
COC(=O)C1=C(c2ccc3ccccc3c2)C[C@@H]2CC[C@H]1N2C(=O)N1CCOCC1	-16.3	-10.6	99.5	.	3.4	-7.0
Cc1nc2c(=O)n(C)c(=O)nc-2n(C)n1	8.9	0.5	82.0	.	-18.7	82.5*	ATG4B confirm=25.3;PLA2 counter=-8.6
CCN(CC)c1ccc(N=Cc2c(O)n(Cc3ccco3)c(=O)[nH]c2=O)cc1	-4.4	-28.2	.	-0.1	5.2	1.4
O=C1NC(=S)N(c2ccc(F)cc2)C(=O)/C1=C\c1ccoc1	4.1	.	85.5	.	1.8	85.4*
CCS(=O)(=O)Nc1cccc(C(=C2CCCCC2)c2cnc[nH]2)c1	69.3*	-5.0	104.7	.	11.2	1.3
COc1ccc(-n2c(/C=C/c3ccc(O)c(O)c3)nc3ccccc3c2=O)cc1	-7.6	-9.1	86.3	18.9	-3.1	49.4*	PLA2 counter=51.6*
Clc1ccc(C(c2ccc(Cl)cc2)n2cc[n+](CC(OCc3ccc(Cl)cc3Cl)c3ccc(Cl)cc3Cl)c2)cc1 (configuration not stated)	0.2	-3.8	142.0	.	-23.3	45.0*	PLA2 counter=90.3*
CC(C)(C)n1nnnc1C(c1ccccc1)N1CCC2(CC1)C(=O)NCN2c1ccccc1 (configuration not stated)	-0.9	-8.4	.	.	-0.8	.
O=C1CC=C2C3CC4N(CCC45c4cc(O)c(O)cc4N1C25)CC3=CCBr (configuration not stated)	-2.7	-5.2	53.6*	107.0*	0.0	9.9
Cc1ccc(-c2nc(N(C)C3CCN(C)CC3)c3ccccc3n2)cc1	.	.	102.3	.	48.8*	-2.9
CC(=O)Nc1nnc(CCN(CCc2nnc(NC(C)=O)s2)[N+](=O)[O-])s1	8.4	-3.5	112.4	-0.1	2.9	-10.6
O=c1c2ccccc2nc(/C=C/c2ccccc2F)n1-c1ccccc1O	-0.7	-2.3	92.7	1.5	-2.3	61.6*	PLA2 counter=70.3*
